Consider 40 compounds from PubChem BioAssay (NCI).

About 79,000 compounds went through this panel and 15% of them were active in at least one assay; those are over-represented in the sample as a whole. A number with no mark means an inactive call. Calls of active or inactive are those of the source. Rule as the data show it: active = growth inhibition above about 70%; inactive = the rest.

The assay is described as follows: NCI Yeast Anticancer Drug Screen. Data for the cln2 rad14 strain (AID 165).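 Also: 0% = growth equal to vehicle treated cultures.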 Conditions: S. cerevisiae cln2 rad14 strain, at 5.0 µM (retest, dose inferred, filed as 0.5), hits give high values. An outline of the steps:
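Each compound was tested on cln2 rad14 yeast. Inhibition of growth was calculated against vehicle-exposed controls.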
Turning to `Cc1ccccc1N1C(=O)C(=O)c2cccc(C)c21`, the growth inhibition was 1%. As for `Nc1n[nH]c(=O)c2cccnc12`, the growth inhibition was 5%. Take `CCCCNCCCNCCCNC(=O)c1csc(-c2csc(CCNC(=O)C(NC(=O)C(C)C(O)C(C)NC(=O)C(NC(=O)c3nc(C(CC(N)=O)NCC(N)C(N)=O)nc(N)c3C)C(OC3OC(CO)C(O)C(O)C3OC3OC(CO)C(O)C(OC(N)=O)C3O)c3cnc[nH]3)C(C)O)n2)n1` (stereo not given): the growth inhibition is 95% (active).

On to `c1ccc(-c2ccc(-c3cnc(-c4ccc(-c5ccccc5)cc4)o3)cc2)cc1`, for which the growth inhibition was -1%. The result for `CN(C)C=Nc1ccc2nonc2c1` reads 19%; that for `COC(=O)C(CCC(=O)Cc1ccccc1)N1C(=O)c2ccccc2C1=O` (stereo not given), 10%; that for `O=S(=O)(Nc1ccccc1)c1ccccc1CC(O)(c1ccccc1)c1ccccc1`, 59%.

As to `O=C1OC(=O)C2C=CC=CC12` (stereo not given), the growth inhibition is -1%. The same measure for `CCOC(=O)N/N=C/c1ccc([N+](=O)[O-])o1`: 1%. The result for `CN=C(N)N/N=C(\C)c1ccc2c(ccc3ccccc32)c1` reads -3%; that for `O=C(C(/C=N/C(=S)NCc1ccccc1)=C(/O)c1ccccc1)c1ccccc1`, -9%; that for `Cc1nc(Nc2ccc(Cl)cc2)sc1C(=O)Nc1cccc2c(=O)[nH][nH]c(=O)c12`, 3%. The result for `Cc1c2ccccc2c(C)c2c1cc(F)c1ccccc12` reads 34%. As for `CC1=C(C(=O)Nc2ccccc2)C(c2cc(Cl)cc(Cl)c2)C(C(=O)Nc2ccccc2)=C(C)N1`, the growth inhibition is 5%. The result for `O=[N+]([O-])/C(Br)=C\c1ccc([N+](=O)[O-])cc1` reads 17%; that for `CC1=CC(C)(C)Nc2cc(N)ccc21`, -54%.

With `Fc1ccc2nncc(SCc3ccccc3)c2c1`, the growth inhibition was 3%. On to `CN(C)c1ccc(-c2c(C#N)c(-c3ccccc3)n(NS(=O)(=O)c3ccccc3)c(=O)c2C#N)cc1`, for which the growth inhibition is 44%. The result for `Cc1cc(N2C(=O)CCSC2=S)ccc1Cl` reads 47%; that for `C=C(c1ccccc1)[P+](c1ccccc1)(c1ccccc1)c1ccccc1`, 97% (active); that for `Cc1cc(Br)c2ccccc2c1N`, -1%. The result for `CC1C[N+](C)(C)C(C)C(=O)C1(c1ccccc1)c1ccccc1` (stereo not given) reads -1%; that for `CC(=O)N(C1=CC(=O)c2ccccc2C1=O)c1ccc(C)cc1`, 5%.

In the case of `CC(c1ccccc1)n1c2ccccc2c2c(N)ncnc21` (stereo not given), the growth inhibition was -4%. The result for `CC(=O)O/N=C1/CCC2C3CC=C4CC(OC(C)=O)CCC4(C)C3CCC12C` (stereo not given) reads -1%; that for `c1cc(CCSSCCc2ccncc2)ccn1`, 4%. Consider `CC1=C(C(=O)Nc2cc(C)ccc2C)C(c2cccc([N+](=O)[O-])c2)C(C(=O)Nc2cc(C)ccc2C)=C(C)N1`, for which the growth inhibition was 5%. Turning to `ClC1=CC(Cl)=C2N=C(C(Cl)(Cl)Cl)N=C3N=C(C(Cl)(Cl)Cl)N=C1N32`, the growth inhibition was 12%. The result for `C[n+]1c(-c2ccc(/C=N/Nc3n[nH]c(=S)n3/N=C/c3ccc(-c4cn5ccsc5[n+]4C)cc3)cc2)cn2ccsc21` reads -6%; that for `CC1(C)OC(=O)C(=NNc2ccccc2[N+](=O)[O-])C(=O)O1`, -2%; that for `CC(CCCOC(c1ccccc1)(c1ccccc1)c1ccccc1)OC(=O)Nc1ccccc1` (stereo not given), 92% (active). The same measure for `CCN(CC)c1ccc2nc3ccc(N(CC)CC)cc3[n+](-c3ccccc3)c2c1`: 79% (active). The same measure for `CC1OC(C)C(O)C2=C1C(=O)c1ccccc1C2=O` (stereo not given): 2%; for `CCCCCCCCCCCCS(=O)(=O)CC(Br)C(=O)c1ccco1` (stereo not given): 12%. Turning to `NC(=O)NOCC1NC(=O)NC1=O` (stereo not given), the growth inhibition is 8%. The same measure for `O=C(O)C1C(=O)OC2CCCCC21` (stereo not given): -3%; for `C=CCNC(=S)N/N=C(\CCC)c1ccccn1`: 96% (active). The same measure for `Nc1ccc2c(c1)S(=O)(=O)c1cc(N)ccc1-2`: 18%; for `CN1C(=O)c2cccc3cc([N+](=O)[O-])cc(c23)C1=O`: 17%. The same measure for `C/C(=N\NC(=S)NC12CC3CC(CC(C3)C1)C2)c1ccccn1`: -5%.
